Test results as given in PubChem BioAssay (NCATS).
Inconclusive results are not listed. A number with no mark means an inactive call. Active and inactive are the calls of the source. The call rests on the fitted dose curve; in most records, active means well fitted cell-killing curve with a large enough effect; inconclusive means small, poorly fitted or top-dose-only effect, or effect the other way; inactive means no such curve, though single readings can be large or run the other way. Peptide text beside a SMILES is read from it.

Assay: Quantitative High-Throughput drug screen in 47 multiple myeloma cell lines against the NCATS MIPE library collection: Karpas25_ECACC cell viability assay (AID 1918968; further: nearly all actives have a fitted effect of over 35% in size)
Conditions: Karpas25 myeloma viability, CellTiter-Glo ATP, 48 h; series mostly up to 45.8 µM; viability (% of control): at the top concentration
From the text: PI: Beverly A. Mock Ph.D.
Laboratory of Cancer Biology and Genetics,
Center for Cancer Research, National Cancer Institute,
National Institute of Health, Bethesda, Maryland
Drug resistance and disease progression are common in multiple myeloma (MM) patients, underscoring the need for new therapeutic combinations. […] We hypothesized that effective combinations would reduce MYC expression and enhance p16 activity. […] These preclinical data identify potentially useful drug combinations for evaluation in drug-resistant MM and reveal potential mechanisms of combined drug sensitivity.
Described herein is the primary MIPE qHTS used to cherrypick compounds. Validated compounds were then further tested for potential synergistic activiy.
[1] Peat TJ, Gaikwad SM, Dubois W, Gyabaah-Kessie N, Zhang S, Gorjifard S, Phyo Z, Andres M, Hughitt VK, Simpson RM, Miller MA, Girvin AT, Taylor A, Williams D, D'Antonio N, Zhang Y, Rajagopalan A, Flietner E, Wilson K, Zhang X, Shinn P, Klumpp-Thomas C, McKnight C, Itkin Z, Chen L, Kazandijian D, Zhang J, Michalowski AM, Simmons JK, Keats J, Thomas CJ, Mock BA. Drug combinations identified by high-throughput screening promote cell cycle transition and upregulate Smad pathways in myeloma. Cancer Lett. 2023 Aug 1;568:216284. doi: 10.1016/j.canlet.2023.216284. Epub 2023 Jun 24. PMID: 37356470; PMCID: PMC10408729.
SEQUENCE No. (e.g., 1, 2, 3, etc.); […] (e.g., Cells, Incubation, Reagent, etc.); VALUE and DESCRIPTION.
1; Cells; 5 uL; white, solid bottom 1536-well Greiner assay plate.
2; Compounds; 23 nL; Kalypsis pin tool (Wako USA) equipped with a 1536-well pin head to transfer to the assay plates.
3; Incubation; 48 hours; 37C incubation.
4; Reagent;5uL; CellTiter Glo (Promega).
5; Detector; 425V; Luminescence; Viewlux PerkinElmer.
NOTES (numbers refer to Sequence numbers above)
1. The cell-based screening methods employed in this study were like those previously published. Briefly, the corresponding myeloma cell lines were screened in 1,536-well plates with 500 cells, 5-uL per well for inhibition of cell viability (assessed by measuring ATP levels with CellTiterGlo).
2. NCATS MIPE 4.0 library of approved and investigational drugs were added using the Kalypsis pin tool. Wells treated with DMSO only for 100% viability and media only wells for 0% viability were used as controls.
3. The assay plates were covered and incubated for 48 hours in a 37C, 5% CO2 incubator with controlled humidity.
4. After 48 hours, CellTilter-GloTM luminescent substrate mix (Promega) reagent was added to the assay plate and plates we incubated for 5 min at room temperature.
5. Signal was measured as median relative luminescence units on a ViewLux (PerkinElmer) multiplate reader.
[1] Heske CM, Davis MI, Baumgart JT, Wilson K, Gormally MV, Chen L, Zhang X, Ceribelli M, Duveau DY, Guha R, Ferrer M, Arnaldez FI, Ji J, Tran HL, Zhang Y, Mendoza A, Helman LJ, Thomas CJ. Matrix Screen Identifies Synergistic Combination of PARP Inhibitors and Nicotinamide Phosphoribosyltransferase (NAMPT) Inhibitors in Ewing Sarcoma. Clin Cancer Res. 2017 Dec 1;23(23):7301-7311. doi: 10.1158/1078-0432.CCR-17-1121. Epub 2017 Sep 12. PMID: 28899971; PMCID: PMC6636827.
Potency means the concentration at half of the fitted maximal effect.

Question: With `CCC1=C(C)CN(C(=O)NCCc2ccc(S(=O)(=O)NC(=O)NC3CCC(C)CC3)cc2)C1=O` (stereo not given) as the molecule, how does the “viability (% of control)” value read?
Answer: 93.7%

Question: For `CCN(CC)C(=S)SSC(=S)N(CC)CC`, which Potency is on record?
Answer: 0.001 µM (active)

Question: For `Cc1cc(=O)c2c(O)c3c(O)cc(=O)c4c3c3c(cc(O)c1c23)C(C)(C)C=4O`, which Potency is on record?
Answer: 0.264 µM (active)

Question: For `COC1=C(OC)C(=O)C(CCCCCCCCCCO)=C(C)C1=O`, which Potency is on record?
Answer: 13.2 µM (active)

Question: Which “viability (% of control)” value does the source give for `O=C(OC1C[C@H]2CC[C@@H](C1)[N+]21CCCC1)C(O)(c1ccccc1)c1ccccc1` (stereo not given in full) here?
Answer: 103%

Question: Which “viability (% of control)” value does the source give for `NS(=O)(=O)c1cc(C(=O)O)c(NCc2ccco2)cc1Cl` here?
Answer: 82.7%

Question: Which Potency does the source give for `COc1ccc(C2(C#N)CCC(C(=O)O)CC2)cc1OC1CCCC1` (stereo not given) here?
Answer: 23.5 µM (active)

Question: Which Potency does the source give for `CC(C)C[C@H](NC(=O)[C@H](Cc1ccccc1)NC(=O)c1cnccn1)B(O)O` here?
Answer: 0.0074 µM (active)

Question: Which Potency does the source give for `Cc1nc(Nc2ncc(C(=O)Nc3c(C)cccc3Cl)s2)cc(N2CCN(CCO)CC2)n1` here?
Answer: 0.332 µM (active)

Question: For `CNC[C@H](O)c1ccc(O)c(O)c1`, which Potency is on record?
Answer: 5.4 µM (active)

Question: With `N[C@@H](Cc1cc(I)c(Oc2cc(I)c(O)c(I)c2)c(I)c1)C(=O)O` as the molecule, how does the “viability (% of control)” value read?
Answer: 109%

Question: Which “viability (% of control)” value does the source give for `COc1cc2c(cc1OC)C1CC(=O)C(CC(C)C)CN1CC2` (stereo not given) here?
Answer: 109%

Question: Which Potency does the source give for `CC1(C)CCC(C)(C)c2cc(NC(=O)c3ccc(C(=O)O)cc3)ccc21` here?
Answer: 20.9 µM (active)

Question: Which Potency does the source give for `CN(C)C(=O)[C@H](O)[C@H](Cc1ccccc1)NC(=O)c1cc2cc(Cl)ccc2[nH]1` here?
Answer: 1.66 µM (active)

Question: Which Potency does the source give for `O=C(CS(=O)Cc1ccco1)NCC=CCOc1cc(CN2CCCCC2)ccn1` (stereo not given) here?
Answer: 20.9 µM (active)

Question: For `O=C1CCc2ccc(OCCCCN3CCN(c4cccc(Cl)c4Cl)CC3)cc2N1`, which Potency is on record?
Answer: 16.6 µM (active)

Question: With `O=C1c2c(O)cc(O)cc2OC(c2ccc(O)c(O)c2)C1O` (stereo not given) as the molecule, how does the “viability (% of control)” value read?
Answer: 128%

Question: Which “viability (% of control)” value does the source give for `CCOc1cc(CC(=O)N[C@@H](CC(C)C)c2ccccc2N2CCCCC2)ccc1C(=O)O` here?
Answer: 125%

Question: For `O=C(CCc1ccc(O)cc1)c1c(O)cc(O)cc1O`, which Potency is on record?
Answer: 0.187 µM (active)

Question: For `COc1ccc2cc([C@H](C)C(=O)O)ccc2c1`, which Potency is on record?
Answer: 20.9 µM (active)

Question: Which Potency does the source give for `Cc1cc(C2CCCCC2)n(O)c(=O)c1` here?
Answer: 3.32 µM (active)

Question: With `CN(C)CCCC1(c2ccc(F)cc2)OCc2cc(C#N)ccc21` (stereo not given) as the molecule, how does the “viability (% of control)” value read?
Answer: 80%

Question: For `CC[C@]1(O)C[C@H]2CN(CCc3c([nH]c4ccccc34)[C@@](C(=O)OC)(c3cc4c(cc3OC)N(C=O)[C@H]3[C@@](O)(C(=O)OC)[C@H](OC(C)=O)[C@]5(CC)C=CCN6CC[C@]43[C@@H]65)C2)C1`, which Potency is on record?
Answer: 0.0105 µM (active)

Question: For `CC(=O)O[C@H]1C(=O)[C@@]2(C)C([C@H](OC(=O)c3ccccc3)[C@]3(O)C[C@H](OC(=O)[C@H](O)[C@@H](NC(=O)c4ccccc4)c4ccccc4)C(C)=C1C3(C)C)[C@]1(OC(C)=O)CO[C@@H]1C[C@@H]2O` (stereo not given in full), which “viability (% of control)” value is on record?
Answer: 54.3%

Question: Which “viability (% of control)” value does the source give for `COC(=O)[C@H](Cc1ccccc1)NC(=O)[C@@H](N)CC(=O)O` (H-Asp-Phe-OMe) here?
Answer: 99.3%

Question: For `COc1cc(OC)c(C(=O)CCCN2CCCC2)c(OC)c1`, which “viability (% of control)” value is on record?
Answer: 111%

Question: With `CCC[C@@H]1C[C@@H](C(=O)N[C@@H]([C@H]2O[C@H](SC)[C@H](O)[C@@H](O)[C@H]2O)[C@@H](C)O)N(C)C1` as the molecule, how does the “viability (% of control)” value read?
Answer: 114%

Question: Which “viability (% of control)” value does the source give for `CCCCC(CC)COC(=O)C(C#N)=C(c1ccccc1)c1ccccc1` (stereo not given) here?
Answer: 118%

Question: With `Oc1ccc2ccccc2c1SSc1c(O)ccc2ccccc12` as the molecule, how does the Potency read?
Answer: 8.33 µM (active)

Question: For `COC(=O)C1=C(C)NC(C)=C(C(=O)OC(C)C)C1c1cccc2nonc12` (stereo not given), which Potency is on record?
Answer: 5.26 µM (active)

Question: With `CC(C)c1ccc2c(c1)c(SC(C)(C)C)c(CC(C)(C)C(=O)O)n2Cc1ccc(Cl)cc1` as the molecule, how does the Potency read?
Answer: 20.9 µM (active)

Question: With `O=C(c1ccccc1)c1ccc2n1CCC2C(=O)O` (stereo not given) as the molecule, how does the Potency read?
Answer: 2.96 µM (active)

Question: With `CNC[C@@H](O)[C@@H](O)[C@H](O)[C@H](O)CO` as the molecule, how does the Potency read?
Answer: 20.9 µM (active)

Question: For `Cc1ccc(Nc2nccc(N(C)c3ccc4c(C)n(C)nc4c3)n2)cc1S(N)(=O)=O`, which Potency is on record?
Answer: 16.6 µM (active)

Question: Which “viability (% of control)” value does the source give for `c1cnc2cc3c(cc2n1)C1CNCC3C1` here?
Answer: 96%

Question: Which Potency does the source give for `Nc1ncn([C@H]2C[C@H](O)[C@@H](CO)O2)c(=O)n1` here?
Answer: 4.69 µM (active)

Question: With `CCCCCCCCCCCCCCCCCCCCCCO` as the molecule, how does the “viability (% of control)” value read?
Answer: 103%

Question: With `O=C(NOCC1CC1)c1ccc(F)c(F)c1Nc1ccc(I)cc1Cl` as the molecule, how does the Potency read?
Answer: 11.8 µM (active)

Question: For `CC(S)C(=O)NCC(=O)O` (stereo not given), which Potency is on record?
Answer: 1.87 µM (active)

Question: With `Cc1ccc(S(=O)(=O)NC(=O)NN2CC3CCCC3C2)cc1` (stereo not given) as the molecule, how does the Potency read?
Answer: 26.4 µM (active)
